TDP43 rescue – inhibitors of TDP-43 toxicity in yeast. TDP-43 expressing yeast growth rescue, BacTiter-Glo, 24 h. Potency, µM (top dose mostly 46.1 µM), for inactives: top-dose growth rescue (activation), most hits filed as activators. 1.8% of 410,000 active. AID 652104; also: % of control where 0% means no effect; nearly all actives have a fitted effect of over 50% in size
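Cell-based yeast growth screen: TDP-43 expression induced in galactose, inoculum OD600=0.02 after raffinose pregrowth to mid-log. Read-out BacTiter-Glo luminescence at 24 hr, 30 deg C; inhibition of toxicity seen as signal increase.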
Abeta yeast res – A-beta toxicity reversal in yeast. 0.063% of 410,000 active. AID 1347071. yeast expressing A-beta42, growth rescue, OD600, 48 h; response scale: 0% DMSO, 100% iron-clioquinol control. Potency, µM (titrated, usually from 46.1 µM), usual class: activators; also: nearly all actives have a fitted effect of over 55% in size
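Yeast A-beta toxicity model in growth medium with pinned compounds, 48 h at 30 C; growth read as absorbance at 600 nm. Normalized to FeCl3/clioquinol equimolar mix (positive) and DMSO (negative).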
FUS yeast rescue – suppressors of FUS proteinopathy in yeast; AID 1347120; 0.24% of 390,000 active; Potency, µM (highest dose often 76.6 µM), actives largely listed as activators; S. cerevisiae FUS-expressing, growth rescue, OD600, 24 h;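 also: plate controls were DMSO vehicle for no effect and reference control for full effect; nearly all actives have a fitted effect of over 55% in size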
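FUS-expressing yeast, raffinose-pregrown, induced in 2% galactose minimal medium at OD 0.005; compounds in a dilution series, 24hr at 30C. Growth restoration read as absorbance at 600 nm. CP55940 positive control, DMSO negative.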
ClpP mod – qHTS Assay for Activators of ClpP | purified B. subtilis ClpP, FRET peptide cleavage, 20 min | Potency, µM (top dose mostly 57.5 µM), for the others: at the highest dose activity change, negative = active | 1.9% of 340,000 active | AID 651965, 2013; active = well fitted falling curve with a large enough effect; inconclusive = small, poorly fitted or top-dose-only effect; inactive = no such curve, though single readings can be large or run the other way; also: the source files actives as falling curves though it sought activators and does not explain the sign; nearly all actives have a fitted effect of over 65% in size
Target sequence (P80244 whole entry, looked up): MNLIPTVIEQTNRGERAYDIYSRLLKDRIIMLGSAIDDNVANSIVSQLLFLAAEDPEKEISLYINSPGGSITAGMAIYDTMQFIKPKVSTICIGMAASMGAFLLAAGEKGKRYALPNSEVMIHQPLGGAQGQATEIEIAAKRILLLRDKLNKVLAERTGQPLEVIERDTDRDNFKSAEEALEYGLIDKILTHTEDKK
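ClpP 10 microg/mL final, pH 8 Tris/KCl buffer with BSA, glycerol, Tween-20; compound pinned in; FRET-FV substrate; RT 20 min; Ex320/Em430; ΔFRET vs ADEP 5.8 microM, DMSO, no enzyme.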
Mm-Cpn inhibitor – M. maripaludis TRiC chaperonin inhibition. AID 504842. purified Mm-Cpn ATPase, ADP Transcreener TR-FRET. Potency, µM (top dose mostly 76.9 µM), for the others: top-dose activity, negative = inhibition, actives largely listed as inhibitors. 0.031% of 330,000 active; also: % is scaled to controls: 0 for no effect and ±100 for the full control effect; nearly all actives have a fitted effect of over 80% in size
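ATPase turnover read by TR-FRET ADP competition (Eu cryptate antibody/ADP-d2, 665/590 nm): 10uM ATP final, 25nM Mm-CPN final, 30 min 37degC after 10-min compound preincubation, pH 7.4 Tris/KCl/MgCl2/DTT buffer.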
aSyn yeast inh – alpha-synuclein toxicity inhibition in yeast | Yeast expressing alpha-synuclein, growth rescue, BacTiter-Glo, 24 h | Potency, µM (titrated, usually from 46.1 µM), for the others: at the top dose growth rescue (activation), actives largely listed as activators | 0.14% of 370,000 active; also: % of control where 0% means no effect; nearly all actives have a fitted effect of over 65% in size
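Readout is rescue of growth in alpha-synuclein-expressing yeast, so inhibitors of toxicity appear as activators. Growth after 24 hr at 30 deg C in galactose medium is quantified by luminescence.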
Starred values were filed as active, the others as inactive; i = inactive; u = inconclusive; x = no result given; [ ] = another dose, or the depositor's remark. Most compounds without a hit are left out; they make up all but 3.6% or so of the library. Unless noted, calls follow the shape of the dose curve; as a rule, active = well fitted curve in the direction sought with a large enough effect; inconclusive = small, poorly fitted or top-dose-only effect, or another doubt; inactive = no such curve, though single readings can be large; an effect the other way counts as inactive or inconclusive. Potency is read from the fitted curve at half-maximal effect.

SMILES | TDP43 rescue | Abeta yeast res | FUS yeast rescue | ClpP mod | Mm-Cpn inhibitor | aSyn yeast inh
O=C(Nc1ccc(/C=C/c2nc3ccccc3o2)cc1)c1cccc(C(F)(F)F)c1 | -7% | i | i | 16µM* | 0% | -6%
O=C1CC(c2ccc(O)cc2)Oc2ccccc21 (centres undefined) | u | i | i | 2% | 0% | 1%
Cc1ccc(Cl)cc1NC(=O)C1CCN(c2nc3ccccc3n3cccc23)CC1 | 1% | i | i | -22% | x | x
COc1cc(-c2nnc(SCC(=O)N(C)C3CCCCC3)o2)cc(OC)c1OC | 18% | i | i | -1% | x | x
CC(=O)C(C)Oc1cc(C)cc2oc(=O)c(C)c(C)c12 (centres undefined) | 22% | i | i | 3.2µM* | 0% | -15%
CCCCCC(=O)NNC(=S)NC(=O)c1ccc([N+](=O)[O-])cc1 | -7%[9.22 µM] | u | i | x | -6% | 22µM*
COc1ccc(NC(=O)Cn2c(C)cc3ccccc3c2=O)c(OC)c1 | 22% | i | i | u | x | x
COc1cccc(Cn2c(=O)n(-c3cc(C)cc(C)c3)c(=O)c3oc4ccccc4c32)c1 | -12% | i | i | 35µM* | x | x
Cc1nn(-c2ccccc2)c2c1N(CCCC(=O)NCc1ccc(N(C)C)cc1)C(=O)CS2 | 16% | i | i | -3% | x | x
COc1ccc(-c2cc(=Nc3ccc(C(=O)O)cc3)c3cc(C)ccc3o2)cc1 | 18µM* | i | i | u | 1% | 11%
CC1(C)N=C(SCc2ccc(F)cc2)c2ccccc2N1 | 11µM* | i | i | -6% | x | x
CCOC(=O)c1c(C)n(S(=O)(=O)c2ccc(C)cc2)c2ccc(NS(=O)(=O)c3ccc(C)cc3)cc12 | u | i | u | 1% | x | x
COc1ccc(-c2cc(C#N)nc(Oc3ccc(Cl)cc3)n2)cc1 | 0% | i | x | 7.9µM* | 2% | 4%
CCCCS(=O)(=O)c1oc(-c2cccs2)nc1S(=O)(=O)c1ccc(F)cc1 | 22µM* | i | i | 0% | x | x
C=CCn1c(=N)c(C(=O)NCCCOC)cc2c(=O)n3ccccc3nc21 | -21% | i | i | 6.3µM* | -9% | -1%
COc1ccc(NC(=O)CCCC(=O)c2ccccc2)cc1OC | -2% | i | i | -4% | 0% | -2%
CCCn1c(-c2ccc(OC)cc2)nc2nc3ccccc3nc21 | 0% | i | i | 28µM* | -2% | -1%
COc1cccc(N2C(C(C)=O)=NN(c3ccccc3)C2c2ccc(N3CCOCC3)cc2)c1 (centres undefined) | -25% | i | x | 2% | -2% | -4%
O=C(CCc1cn(Cc2ccccc2Cl)c2ccccc12)NC1CCCCC1 | 12% | i | i | -3% | x | x
COCc1cc(C)nc(N2CCCCC2)c1C#N | -11% | i | i | 22µM* | 1% | 5%
CCCCn1c(N)c(N(CCOC)C(=O)c2ccc(S(=O)(=O)N3CCCCC3)cc2)c(=O)[nH]c1=O | 4% | i | i | -14% | -1% | 1%
CCOc1ccc(N(Cc2cc3cc(OC)ccc3[nH]c2=O)S(C)(=O)=O)cc1 | -22% | i | i | 28µM* | 0% | -3%
CCCCCCCCN1C(=O)[C@H](CC(=O)N2CCCCC2)C[C@@]2(C(=O)OC)CC(C)(C)CC=C12 | 8% | i | u | 0% | x | -36%
O=[N+]([O-])c1ccccc1NCCNS(=O)(=O)c1ccc(Cl)cc1 | 11µM* | i | x | 2% | 2% | 15%
O=C(Cn1c(=O)nc(-c2ccccc2F)c2cc(Cl)ccc21)NCCCc1ccccc1 | 18% | i | i | u | x | x
SMILES | TDP43 rescue | Abeta yeast res | FUS yeast rescue | ClpP mod | Mm-Cpn inhibitor | aSyn yeast inh
Cc1ccc(-c2nnc3ccccc3c2C(=O)Nc2ccccc2F)cc1 | 6% | i | i | -1% | x | x
COc1ccc(C(=O)c2sc(Nc3ccccc3)nc2C)cc1 | 25µM* | i | i | -18% | -8% | 12%
Cc1cccc(-c2nnn3c2nc(NCCc2ccc(S(N)(=O)=O)cc2)c2ccccc23)c1 | 4% | i | i | 11µM* | -16% | -3%
COc1ccc(C(C#N)=Cc2ccccc2OC)cc1 | 20µM* | i | i | -12% | x | -9%
COc1ccc(COc2ccc3c(C)cc(=O)oc3c2)cc1 | 7% | i | i | 5% | 0% | 1%
CCOc1ccc(NS(=O)(=O)c2ccc(NS(C)(=O)=O)cc2)cc1 | -9% | i | i | 2% | 0% | -10%
O=C(O)Cc1ccc(NC(=S)Nc2ccc(Br)cc2Cl)cc1 | 35µM* | i | i | -1% | -4% | 12%
Cc1ccc(CNC(=O)CSc2nc(=O)[nH]c3c2CCCC3)cc1 | 15% | i | i | -2% | x | x
COc1cc(OC)c(NC(=O)c2cc(C)nc3c2c(C)nn3-c2ccc(C)cc2)cc1Cl | 0%[9.22 µM] | i | i | -13% | x | x
COc1ccccc1C(=O)NCCSCc1c(F)cccc1Cl | 19% | i | i | -5% | u | 2%
O=C1c2ccccc2C(=O)N1CSc1nnc(Nc2ccccc2F)s1 | -2% | i | x | 28µM* | 2% | -4%
Cc1cc(C)nc(N2CCC(C(=O)O)CC2)n1 | -5% | i | i | 20µM* | -2% | 17%
CN(C(=O)C1Cc2c(-c3ccc(Cl)cc3)ccnc2O1)c1ccccc1 (centres undefined) | 22µM* | i | i | -9% | x | -2%
COc1ccc(Cl)cc1NC(=O)C1CCN(S(=O)(=O)c2ccc3c(c2)CC(C)N3C(C)=O)CC1 (centres undefined) | 0% | i | i | -1% | x | x
CCNC(=S)N(CCN(C)C)Cc1cc2cc(OCC)ccc2[nH]c1=O | -7% | i | i | 1% | 1% | 4%
Cc1ccc(NC(=S)NNC(=O)c2cnccn2)cc1 | x | x | i | x | x | x
CC(C)C[C@H]1COCCS(=O)(=O)N1Cc1cccc(C(F)(F)F)c1 | 14µM* | i | i | 1% | x | 0%
C#CC1(O)CCC2C3CCc4cc(O)cc(C)c4C3CCC21C (centres undefined) | u | i | x | 32µM* | x | u
Nc1nc(-c2ccc(Br)s2)c(Br)s1 | 11µM* | i | i | -1% | 0% | 4%
COc1ccc(-c2n[nH]c(C)c2-c2cnn(-c3ccccc3)c2)c(O)c1C | 0% | i | i | -9% | -2% | -1%
